Screening results: PubChem BioAssay, National Center for Advancing Translational Sciences (NCATS)
Compounds with a hit are over-represented: about 9.3% of the library has one in this group of screens.
Vaccinia Venus – vaccinia inhibition (Venus reporter); Vaccinia virus Venus reporter expression, fluorescence; Potency, µM (doses to about 36.5 µM), without a hit: at the highest dose activity change, negative = inhibition, usual class: inhibitors; 330,000 compounds, 0.46% hits; calls by dose curve; tested in A549 cells; also: potency is read from the fitted curve at half-maximal effect; nearly all actives have a fitted effect of over 30% in size
VACV mCherry inh – vaccinia inhibition (mCherry reporter) | Vaccinia virus mCherry reporter infection, fluorescence | 310,000 compounds, 0.63% hits | AID 720579 | Potency, µM (highest dose often 36.5 µM), inactives show at the top dose activity change, negative = inhibition, usual class: inhibitors; calls by dose curve; tested in A549 cells; also: potency is read from the fitted curve at half-maximal effect; nearly all actives have a fitted effect of over 35% in size
HCV inh – inhibitors of hepatitis C virus infection; 340,000 compounds, 3.4% hits; Potency, µM (series often up to 41.8 µM), for inactives: at the highest dose activity change, negative = inhibition, usual class: inhibitors; Huh7.5.1 HCVcc-Cre infection, luciferase reporter, 44 h; also: potency is read from the fitted curve at half-maximal effect
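Cells seeded at 1,000/well and cultured 4 h, then compounds added followed by HCVcc-Cre virus (~0.5 moi). After 44 h further culture, luciferase substrate was added, plates held 15 min at room temperature, and luminescence read for 15 sec.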
Sm TGR inh – S. mansoni TGR enzyme inhibition; Q962Y6; purified TGR, DTNB reduction, TNB absorbance 405 nm; Potency, µM (doses to about 114 µM), for the others: top-dose activity change, negative = inhibition, usual class: inhibitors; 360,000 compounds, 3% hits; also: potency is read from the fitted curve at half-maximal effect; nearly all actives have a fitted effect of over 60% in size
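First, TGR (20 nM dispensed) and NADPH were mixed with compound. Second, a 15 min room-temperature incubation followed. Third, further NADPH and then DTNB were added to start the reaction. Finally, TNB absorbance was monitored kinetically.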
HCMV inh – inhibitors of human cytomegalovirus | HFF cells, HCMV-luciferase reporter, 72 h; stronger effect = lower value | activity change, negative = inhibition, % at 57.5 µM | 410,000 compounds, 4.5% hits | AID 1259415; in the data active = activity change below about -60%; inconclusive = no clear call, values can overlap the other calls; inactive = above about -39%
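Steps: HFFs plated, 16 h 37C; compounds added; HCMV-luciferase added to MOI 1 PFU/cell; 72 h 37C; OneGlo reagent, 5 min room temperature; luminescence read, normalized to controls.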
FMDV inh – antivirals against foot and mouth disease virus | Potency, µM (top dose mostly 57.9 µM), without a hit: top-dose activity change, negative = inhibition, usual class: inhibitors | 410,000 compounds, 1.2% hits | FMDV antiviral cell-based qHTS; calls by dose curve; tested in HEK293T cells; also: read-out not given here; potency is read from the fitted curve at half-maximal effect; nearly all actives have a fitted effect of over 45% in size
* = called active by the depositor; i = inactive; ? = inconclusive; . = not tested or not shown; ! = repeats disagree; [ ] = dose if it differs, or a comment. Unless noted, calls follow the shape of the dose curve; as a rule, active = well fitted curve in the direction sought with a large enough effect; inconclusive = small, poorly fitted or top-dose-only effect, or another doubt; inactive = no such curve, though single readings can be large; an effect the other way counts as inactive or inconclusive. % is scaled to controls: 0 for no effect and ±100 for the full control effect.

SMILES | Vaccinia Venus | VACV mCherry inh | HCV inh | Sm TGR inh | HCMV inh | FMDV inh
CCOC(=O)c1[nH]c(C=O)c(C(=O)OCC)c1C | 3% | 1% | ? | 3% | -96* | 16%
Cc1ccc(CCNC(=O)Cn2nc(C)c3c(C)n(-c4ccc(C)cc4)nc3c2=O)cc1 | ? | ? | . | 10% | 0 | ?
COc1ccccc1-c1sc2ccccc2c1-c1ccc(O)cc1 | -21% | i | 5.6µM* | . | -21 | -13%
OCCNCc1cc(Br)ccc1OCc1ccccc1Cl | -22% | -1% | ? | -25% | -61* | ?
O=C(COc1ccccc1)Nc1ncc2c(n1)CCCC2=O | 16% | . | -7% | -19% | -62* | 0%
COc1ccc(C(=O)NCCn2cc(SCc3ccc(C(F)(F)F)cc3)c3ccccc32)cc1OC | ? | ? | . | -10% | -62* | 22µM*
CCOc1cc(CNC2CCCC2)ccc1OCc1ccccc1Cl | . | . | 3.2µM* | 9% | -11 | ?
CCN1CCN(c2ccc(NC(=O)c3cccc(S(=O)(=O)N4CCCC4)c3)cc2)CC1 | -8% | 0% | -21% | . | 0 | -10%
CCc1ccc(-n2c(O)c(C=NCCN(CC)CC)c(=O)[nH]c2=O)cc1 | -15% | -12% | 0% | 22µM* | 64 | -14%
Cc1ccc(NC(=O)Cn2ccsc2=N)cc1S(=O)(=O)N(C)C | -6% | i | -15% | -4% | -37 | 16%
CCn1c(SCC(=O)N/N=C/c2ccccc2OCC(=O)O)nnc1-c1ccccc1 | . | . | 10% | 0% | . | -21%
COC1(OC)N=C(N)C2(C#N)C(c3ccccc3)NC(C)=CC12C#N (stereo not drawn) | -3% | -10% | 1% | -2% | -2 | -3%
O=C(COc1ccc(/C=C\[N+](=O)[O-])cc1)N1CCOCC1 | -19% | 0% | 15% | 22µM* | 24 | ?
NS(=O)(=O)c1ccc(CCNCc2cc(Br)ccc2OCc2ccccc2F)cc1 | ? | ? | ? | 12% | ? | ?
CC(=O)c1ccc(Sc2nnnn2-c2ccccc2)c([N+](=O)[O-])c1 | -3% | -5% | ? | 35µM* | -67* | 32µM*
Cc1nc2cc(N=NC3=C(O)CCCC3=O)ccc2s1 | 4% | -7% | 0% | -26% | -30 | 13%
O=C(CCl)Nc1cn(-c2ccccc2)nc1-c1ccc(F)cc1 | -20% | ? | ? | 32µM* | -72* | 16µM*
Cc1c(O)nc(SC2CC(=O)N(c3ccccc3)C2=O)[nH]c1=O (stereo not drawn) | . | . | 19% | ? | 33 | -7%
Cc1cccc(NC(=O)c2oc3ccc(S(=O)(=O)N4CCC5(CC4)OCCO5)cc3c2C)c1C | -22% | -14% | . | -27% | 21 | ?
Cc1cc(C)cc(N2C(=O)CC(Sc3nnnn3-c3ccccc3)C2=O)c1 (stereo not drawn) | -13% | -19% | . | 5µM* | 7 | ?
Cc1cc2oc(=O)cc(Cn3ncc(Cl)c(Cl)c3=O)c2cc1Cl | -6% | -8% | 11µM* | 3.5µM* | . | ?
CC(C)(C)c1cc(-c2nc(N)nc(N)n2)c(O)c(C(C)(C)C)c1 | ? | ? | ? | -2% | 14 | ?
CCOc1ccccc1NC(=O)N1CCN(S(C)(=O)=O)CC1 | -2% | -3% | 5% | 7% | -8 | 0%
COc1ccc(-c2sc3cc(OC)c(OC)cc3c2-c2ccc(O)cc2)cc1 | ? | ? | 28µM* | . | 4 | -35%
